Rows were chosen to be rich in hits. Some 3.3% of all compounds tested hit in one or more screens of this group.
PHOSPHO1 inh = inhibitors of human PHOSPHO1 phosphatase; recombinant PHOSPHO1, absorbance phosphatase assay; 1.1% of 290,000 active; AID 1565; Q8TCT1; inhibition, % at 13.3 µM; in the data active = inhibition above about 60%
Target sequence (Q8TCT1 whole entry, looked up): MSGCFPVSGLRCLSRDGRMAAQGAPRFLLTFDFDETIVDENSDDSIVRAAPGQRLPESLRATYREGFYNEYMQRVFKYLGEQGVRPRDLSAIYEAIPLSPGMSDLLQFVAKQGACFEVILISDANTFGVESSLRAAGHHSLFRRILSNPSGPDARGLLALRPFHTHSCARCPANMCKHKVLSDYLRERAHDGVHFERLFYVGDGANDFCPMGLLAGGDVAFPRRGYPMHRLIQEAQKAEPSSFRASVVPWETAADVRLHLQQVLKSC
NRP1-CendR mod = modulators of CendR peptide binding to human neuropilin-1. O14786. FAM-RPARPAR peptide binding to NRP-1, fluorescence polarization. inhibition, % at 25 µM. 0.85% of 360,000 active. AID 602438;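 active = inhibition or corrected inhibition above about 18%, plus a signal ratio from 0.5 to 1.5, limit read from the data, passing the limit was not always enough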
Rpn11 block = inhibitors of human proteasome Rpn11 | 0.59% of 360,000 active | O00487 | human 26S proteasome, Ub4-pepOG fluorescence polarization; 20S core pre-blocked with epoxomicin | inhibition, % at 20 µM | AID 588493;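 active = inhibition at 20 µM, scaled to each plate's controls, above about 33%, limit read from the data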
Target sequence (O00487 whole entry, looked up): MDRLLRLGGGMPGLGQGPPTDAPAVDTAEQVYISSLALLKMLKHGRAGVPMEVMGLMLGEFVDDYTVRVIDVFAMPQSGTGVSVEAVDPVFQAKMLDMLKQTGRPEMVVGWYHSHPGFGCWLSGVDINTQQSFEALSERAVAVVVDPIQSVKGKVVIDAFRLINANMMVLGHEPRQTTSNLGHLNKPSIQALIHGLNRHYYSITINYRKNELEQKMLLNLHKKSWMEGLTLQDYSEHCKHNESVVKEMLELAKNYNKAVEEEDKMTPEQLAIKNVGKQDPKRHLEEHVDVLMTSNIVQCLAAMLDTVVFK
TPT1 inh = inhibitors of Candida albicans tRNA 2'-phosphotransferase TPT1; inhibition, % at 5 µM; 0.81% of 300,000 active; recombinant caTPT1, FP RNA substrate dephosphorylation;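 active = inhibition above the mean of all tested compounds plus 3 SD, set per screening campaign, cut at about 24% in these data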;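 also: plate controls were DMSO alone for no effect and ferristatin control at 100 nM for full effect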
CTSL1 counter = cathepsin L1 inhibition, PFM18AAP counter-screen; 0.49% of 300,000 active; inhibition, % at 5.96 µM; recombinant F. hepatica cathepsin L1, Z-Leu-Arg-MCA fluorescence;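 active = inhibition above the mean of all tested compounds plus 3 SD, set per screening campaign, cut at about 17% in these data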;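 also: 0% = plate median of test compound wells and 100% = 1 µM Z-Phe-Ala-diazomethylketone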
HNF4A DNA FP = change in binding of human HNF4 alpha to DNA | activity change, % at 10 µM | HNF4a-FITC DNA binding, fluorescence polarization, 1 h | 0.3% of 360,000 active | P41235; in the data active = activity change above about 30%, passing the limit was not always enough
An asterisk follows results filed as active.

What do the screens show for `COc1ccc2cc(C(c3nnnn3Cc3ccc(F)cc3)N3CCCCCC3)c(=O)[nH]c2c1` (centres undefined)?
PHOSPHO1 inh: -41.5; NRP1-CendR mod: -13.9; Rpn11 block: -1.1; TPT1 inh: 6.2; CTSL1 counter: 2.3; HNF4A DNA FP: 1.1

Results for CCN(CC)CCCNC(=O)c1nn(-c2cccc(OC)c2)c(=O)c2ccccc12 ?
PHOSPHO1 inh: 23.8; NRP1-CendR mod: 1.7; Rpn11 block: 0.2; TPT1 inh: -5.1; CTSL1 counter: -0.8; HNF4A DNA FP: -1.5

What do the screens show for `CC(=O)Nc1ccn(-c2ccccc2)n1`?
PHOSPHO1 inh: 1.7; NRP1-CendR mod: -7.4; Rpn11 block: 2.3; TPT1 inh: -4.2; CTSL1 counter: -3.8; HNF4A DNA FP: -0.3

How did CCN(CC)c1ccc(NC2=C(Cl)C(=O)c3ccccc3C2=O)cc1 do in these assays?
PHOSPHO1 inh: -13.8; NRP1-CendR mod: 36.2*; Rpn11 block: 3.5; TPT1 inh: 0.2; CTSL1 counter: 4.2; HNF4A DNA FP: 3.6

What do the screens show for `Cc1cc(C)c(C#N)c(N2CCN(CCOc3ccc(Cl)cc3)CC2)n1`?
PHOSPHO1 inh: 2.2; NRP1-CendR mod: 27.1*; Rpn11 block: -9.6; TPT1 inh: -3.3; CTSL1 counter: -0.8; HNF4A DNA FP: -6.1

How did CCC(C)[C@H](NC(=O)[C@@H]1CSC2c3ccccc3C(=O)N21)C(=O)NC1CCCC1 (some centres undefined) do in these assays?
PHOSPHO1 inh: 49.0; NRP1-CendR mod: 4.1; Rpn11 block: 8.4; TPT1 inh: -3.7; CTSL1 counter: 12.3; HNF4A DNA FP: 4.5

How did CC1(C)S[C@@H]2C(C(=O)OCc3ccccc3)NC(=O)N2C1C(=O)OCc1ccccc1 (some centres undefined) do in these assays?
NRP1-CendR mod: 33.5*; Rpn11 block: 1.7; TPT1 inh: -3.9; CTSL1 counter: 0.1; HNF4A DNA FP: 0.8

What do the screens show for `O=C(NC1CCN(C(=S)NCc2ccco2)CC1)NC12CC3CC(CC(C3)C1)C2`?
PHOSPHO1 inh: 88.9*; NRP1-CendR mod: -15.8; Rpn11 block: 4.0; TPT1 inh: 1.4; CTSL1 counter: 3.3; HNF4A DNA FP: 43.5*

How did Cc1cc(C)n2c(Br)c(CSc3nc4ccccc4o3)nc2n1 do in these assays?
PHOSPHO1 inh: 79.7*; NRP1-CendR mod: 15.5; Rpn11 block: -16.0; TPT1 inh: 1.0; CTSL1 counter: 0.3; HNF4A DNA FP: -5.7

Results for CCOC(=O)c1c(-c2cccs2)csc1N ?
PHOSPHO1 inh: -69.8; NRP1-CendR mod: 0.4; Rpn11 block: 0.4; TPT1 inh: -0.6; CTSL1 counter: 0.5; HNF4A DNA FP: 4.7

What do the screens show for `CC(=O)c1ccc(NC(=O)COC(=O)Cn2cnc3ccccc32)cc1`?
NRP1-CendR mod: 4.9; Rpn11 block: 1.2; HNF4A DNA FP: 0.3

What do the screens show for `Cn1c(=S)n(/N=C/c2ccc3c(c2)OCO3)c2ccccc21`?
PHOSPHO1 inh: 46.6; NRP1-CendR mod: -2.9; Rpn11 block: -7.9; TPT1 inh: -2.8; CTSL1 counter: 5.0; HNF4A DNA FP: 1.8

Results for CC(C)(C)c1cc(NC(=O)C2(C)CCN2C(=O)c2ccccc2CCc2ccccc2)no1 (centres undefined) ?
NRP1-CendR mod: -4.8; Rpn11 block: -4.1; HNF4A DNA FP: 5.3

How did O=c1cc(CSc2nnc(-c3cccs3)n2Cc2ccccc2)nc2sc3ccccc3n12 do in these assays?
PHOSPHO1 inh: 69.4*; NRP1-CendR mod: -8.5; Rpn11 block: -11.4; TPT1 inh: 1.6; CTSL1 counter: 4.2; HNF4A DNA FP: -12.2

Results for CCOC(=O)C1=C(C)N=c2s/c(=C\c3ccc(OC(C)=O)c(OCC)c3)c(=O)n2C1/C=C/c1ccccc1 (centres undefined) ?
PHOSPHO1 inh: 55.3; NRP1-CendR mod: -26.4; Rpn11 block: 16.4; TPT1 inh: 16.0; CTSL1 counter: 0.7; HNF4A DNA FP: 7.6

What do the screens show for `CN(c1ccc(C(=O)Nc2cccnc2)cc1)S(=O)(=O)c1ccc(Cl)cc1`?
PHOSPHO1 inh: 62.8*; NRP1-CendR mod: 6.0; Rpn11 block: 10.0; TPT1 inh: -3.1; CTSL1 counter: 2.5; HNF4A DNA FP: 1.5

How did COc1ccc(/C=N/NC(=O)c2cc(C(C)(C)C)[nH]n2)cc1COc1ccc(F)cc1F do in these assays?
PHOSPHO1 inh: -3.7; NRP1-CendR mod: 39.1*; Rpn11 block: 9.2; TPT1 inh: -0.9; CTSL1 counter: 4.5; HNF4A DNA FP: -5.9

Results for CN(C(=O)c1ccc(Cl)cc1)C1=CCCCC1CCC#N (centres undefined) ?
PHOSPHO1 inh: 19.2; NRP1-CendR mod: -8.8; Rpn11 block: 2.7; TPT1 inh: 0.8; CTSL1 counter: -1.2; HNF4A DNA FP: -3.0

Results for O=C(CC1c2cc(F)ccc2C=C(c2ccsc2)N1c1ccc(C#CCCO)cc1)c1ccco1 (centres undefined) ?
NRP1-CendR mod: -1.7; HNF4A DNA FP: 0.5

What do the screens show for `CC(=O)/C(C#N)=C1\NC(=O)C(Cc2ccc(C)c(C)c2)S1` (centres undefined)?
PHOSPHO1 inh: 21.0; NRP1-CendR mod: 6.8; Rpn11 block: -4.6; TPT1 inh: 2.9; CTSL1 counter: 3.1; HNF4A DNA FP: 1.0

Results for CCN(CC)C1CCN(C(=O)CCn2nnnc2CN2CCOCC2)C1 (centres undefined) ?
PHOSPHO1 inh: 19.0; NRP1-CendR mod: 3.1; Rpn11 block: -2.0; TPT1 inh: -2.2; CTSL1 counter: -1.1; HNF4A DNA FP: 4.1

Results for O=C(NNC(=O)C1CC1c1ccccc1)Nc1ccccc1 (centres undefined) ?
PHOSPHO1 inh: 5.6; NRP1-CendR mod: -2.9; Rpn11 block: -4.3; TPT1 inh: 0.9; CTSL1 counter: 0.0; HNF4A DNA FP: 3.0

What do the screens show for `Cc1[nH]c2ccccc2c1/C=C/c1nc2ccccc2c(=O)n1CCO`?
PHOSPHO1 inh: 47.6; NRP1-CendR mod: -69.8; Rpn11 block: 12.1; TPT1 inh: -1.1; CTSL1 counter: 4.5; HNF4A DNA FP: 3.4

What do the screens show for `O=C1COc2ccc(C(=O)CSc3nnc(Cc4cccs4)n3-c3ccccc3)cc2N1`?
PHOSPHO1 inh: 33.0; NRP1-CendR mod: 3.2; Rpn11 block: -5.0; TPT1 inh: -2.0; CTSL1 counter: -6.3; HNF4A DNA FP: -4.7

How did CCCCn1c(-c2cc(Cl)ccc2OC)n[nH]c1=S do in these assays?
PHOSPHO1 inh: 60.5*; NRP1-CendR mod: 7.7; Rpn11 block: 1.9; TPT1 inh: -1.0; CTSL1 counter: 4.0; HNF4A DNA FP: -0.4

How did O=C(Cn1ccc(NC(=O)OCc2ccccc2)nc1=O)NCCN1CCOCC1 do in these assays?
NRP1-CendR mod: 37.5*; Rpn11 block: -6.5; HNF4A DNA FP: -1.5

Results for Cc1[nH]c2ccc(-c3nnc(SCC(=O)c4ccccc4F)o3)cc2c1C ?
PHOSPHO1 inh: 87.9*; NRP1-CendR mod: -28.8; Rpn11 block: 23.9; TPT1 inh: 2.6; CTSL1 counter: 2.1; HNF4A DNA FP: 8.8

How did CCc1cc[n+](-c2nc([O-])sc2C=O)cc1 do in these assays?
PHOSPHO1 inh: 79.2*; NRP1-CendR mod: 19.1; Rpn11 block: -66.8; TPT1 inh: -72.4; CTSL1 counter: 2.6; HNF4A DNA FP: -39.9

Screening data deposited in PubChem BioAssay by several laboratories.
